Screening results as filed in PubChem.
Most compounds without a hit are left out; they make up all but 20% or so of the library.
Pf growth 96h: inhibits malaria parasite growth, 96 h. P. falciparum luciferase reporter growth, 96 h. Potency, µM (series often up to 28.7 µM), inactives show at the top dose activity change, negative = inhibition, most hits filed as inhibitors. 320,000 tested, 6.9% active; further: potency means the concentration at half of the fitted maximal effect; on the % scale 0 is the no-effect control and ±100 the full control effect
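96 h incubation, 37 C, 5% CO2, of luciferase-reporter P. falciparum-infected RBCs (2% hematocrit, 0.05% parasitemia final) with test compounds; endpoint luminescence.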
CHX counter: counter-screen hit for Shiga toxin inhibitors, cycloheximide; max response, %; 300,000 tested, 12% active; cell reporter, cycloheximide protein synthesis inhibition counterscreen; in the data active means max response mostly above about 13%, no sharp cut-off; inactive means mostly below about 14%; further: read at 38.3 µM for the half of the compounds with a filed dose; 0% is about no effect
Pf growth 48h: P. falciparum growth inhibition at 48 hours (one generation) | P. falciparum luciferase growth in erythrocytes, 48 h | Potency, µM (highest dose often 28.7 µM), for inactives: top-dose activity change, negative = inhibition, most hits filed as inhibitors | 310,000 tested, 5.9% active | AID 504832; further: potency means the concentration at half of the fitted maximal effect; on the % scale 0 is the no-effect control and ±100 the full control effect
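Erythrocytes infected with P. falciparum carrying an integrated firefly luciferase reporter (2% hematocrit, 0.1% parasitemia final) were exposed to compounds in RPMI 1640 with 0.5% Albumax at 37 C, 5% CO2. Growth inhibition was scored as reduced luminescence.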
Shiga inhibitor: Shiga toxin inhibition; inhibition, % at 38.7 µM; Vero cells, Shiga toxin protein synthesis inhibition reporter; 290,000 tested, 9.2% active; in the data active means inhibition mostly above about 28%, no sharp cut-off; inactive means mostly below about 43%; further: 0% is about no effect
HCMV inh: blocks human cytomegalovirus replication; activity change, negative = inhibition, % at 57.5 µM; AID 1259415; 410,000 tested, 4.5% active; HFF cells, HCMV-luciferase reporter, 72 h; hits give low values; in the data active means activity change below about -60%; inconclusive means no clear call, values can overlap the other calls; inactive means above about -39%; further: on the % scale 0 is the no-effect control and ±100 the full control effect
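HFF cells seeded 16 h at 37C, treated with compounds, infected with luciferase-reporter HCMV at MOI 1 PFU/cell; luciferase read at 72 h post infection, normalized to buffer-only and Salinomycin controls.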
Active calls of the source: *; ? = inconclusive; nt = no result shown; [ ] = another dose, or the depositor's remark. Unless noted, the call rests on the fitted dose curve; in most records, active means well fitted inhibition curve with a large enough effect; inconclusive means small, poorly fitted or top-dose-only effect, or another doubt; inactive means no such curve, though single readings can be large or run the other way.

SMILES | Pf growth 96h | CHX counter | Pf growth 48h | Shiga inhibitor | HCMV inh
COc1cccc(CC(NC(C)=O)C(=O)NC2CCN(C(=O)C3CCCCC3)CC2)c1OC (centres undefined) | 5.9% | -6.1 | ? | 2.2 | -7.7
Cc1ccc(NC(=O)c2oc3ccccc3c2NC(=O)C2CCCCC2)cc1 | nt | nt | nt | nt | -11.4
COc1ccc(/C=N/OC(=O)Nc2ccc(Cl)cc2)c(OC)c1 | 49.5% | 25.5* | 39.8% | 21.9 | 96.2
C/C(=N\NC(=O)c1ccc(O)cc1)c1cccc(NC(=O)c2ccccc2C)c1 | ? | 25.3* | 33.3% | 28.1* | 11.2
O=S(=O)(NCCc1ccc(Cl)cc1)c1ccc(N2CCCCS2(=O)=O)cc1 | nt | nt | nt | nt | -22.7
COc1ccc(NC(=O)c2cc3n(n2)C(C(F)(F)F)CC(c2ccc4c(c2)OCO4)N3)cc1OC (centres undefined) | 3.29µM* | -0.9 | 3.0% | 8.4 | nt
COc1ccccc1CNC(=O)c1ccc(-c2nc(CS(=O)(=O)c3ccc(C)cc3)c(C)o2)cc1 | nt | nt | nt | nt | 11.6
CC1CCN(S(=O)(=O)c2ccc(NC(=O)c3cccs3)cc2)CC1 | 4.7% | -5.4 | 4.65µM* | -0.6 | -32.0
C=CCn1c(C)cc(C(=O)COc2ccc(S(=O)(=O)N3CCCC3)cc2[N+](=O)[O-])c1C | ? | 13.2* | ? | 13.8 | -15.5
CCOC(=O)C(NC(C)=O)(N1CCc2ccccc2C1)C(F)(F)F (centres undefined) | -18.9% | -3.6 | -9.8% | 15.4 | 24.3
CCCn1nnc(NC(=O)c2ccccc2Br)n1 | nt | 18.8 | 56.3% | 48.6* | 114.7
CC(=O)c1ccc(NC(=O)C2CCC(CNS(=O)(=O)c3ccc(Br)s3)CC2)cc1 (centres undefined) | nt | nt | nt | nt | 17.1
CCC1SC2=NC(C)=C(C(=O)OCCOC)C(/C=C/c3ccccc3OC)N2C1=O (centres undefined) | -27.7% | 8.1 | ? | -3.6 | 18.1
COc1ccc(N2CCN(C(c3ccccc3)c3nnnn3Cc3ccc(F)cc3)CC2)cc1 (centres undefined) | nt | -2.6 | 9.28µM* | 15.9 | -3.6
Nc1c(C(=O)N/N=C/c2ccc(Cl)cc2)cnn1-c1ccccc1 | 9.8% | 16.8 | 13.2% | 36.8 | -4.8
C/C=C/c1ccc(OCCCCNCc2ccco2)c(OC)c1 | -27.3% | 4.0 | 0.0% | -4.8 | -1.0
Cn1c2ccccc2c2cnn(CC(=O)Nc3ccc(F)cc3F)c(=O)c21 | 1.5% | 6.6 | ? | -2.7 | -9.8
O=C(CCN1C(=O)/C(=C\c2ccccc2)SC1=S)N1CCCCC1 | ? | -2.1 | -16.7% | 2.0 | -67.5*
COc1ccc(C2CC(c3ccccc3)=NN2c2ccc(S(N)(=O)=O)cc2)cc1 (centres undefined) | ? | 12.6 | 13.1µM* | 15.2 | -0.5
O=c1[nH]c2ccc(NCc3ccc(-c4cccc(Cl)c4)o3)cc2[nH]1 | nt | nt | nt | nt | -60.6*
O=C(COc1ccccc1)N=C1SC2CS(=O)(=O)CC2N1c1ccc(F)cc1 (centres undefined) | 35.2% | -0.2 | 19.6% | -8.6 | -21.3
CC1=NNC(=O)/C1=C\c1cn(-c2ccccc2)nc1-c1cccs1 | 8.28µM* | -8.6 | ? | -14.7 | -100.1*
COc1ccc(/C=N/OC(=O)Nc2ccccc2OC)cc1 | 87.1% | 42.4* | 341.0% | 93.9* | 44.1
CC(=O)N1CCOc2ccc(S(=O)(=O)N3CCC(C(=O)Nc4ccc(F)cc4)CC3)cc21 | 14.7µM* | 18.6 | ? | -2.4 | -4.2
COc1ccc(C2CC(c3cccc(F)c3)=NN2c2ccc(S(N)(=O)=O)cc2)cc1 (centres undefined) | nt | nt | nt | nt | 4.2
SMILES | Pf growth 96h | CHX counter | Pf growth 48h | Shiga inhibitor | HCMV inh
c1ccc(-c2nc3ccccn3c2NC2CCCC2)nc1 | 18.9% | 27.0 | 10.4µM* | 16.0 | -37.8
Cc1ccccc1CN1CCCNC1=O | nt | -3.2 | nt | -3.4 | 24.2
CC(=O)c1cc(C(C)=O)c(C)nc1C | 1.85µM* | 15.3 | 5.5% | -9.1 | 5.4
CC(C)(C)C1CCC(OC(=O)c2ccncc2)CC1 (centres undefined) | 8.8%[5.75 µM] | -3.6 | 11.7µM* | 3.0 | -11.0
Cc1ccc(S(=O)(=O)Cc2ccc(C(=O)N3CCc4ccccc4C3)o2)cc1 | 13.1µM* | -7.5 | nt | -12.0 | -8.2
c1ccc(CCNc2ccnc3cc4ccccc4cc23)cc1 | 49.1% | -12.5 | 0.522µM* | -26.2 | -100.8*
CN(CC(=O)NC1CC(C)(C)NC(C)(C)C1)S(=O)(=O)c1ccc(Br)cc1 | 1.1% | -2.9 | -4.0% | -10.9 | 34.6
CC1CC(C)CN(C(=O)CSc2nnc(-c3ccc(F)cc3)o2)C1 (centres undefined) | -2.7% | -8.5 | nt | -5.2 | -38.8
